# Source: the supplement of paper PMC4466140
# Experiments:
# Experiment in all cases: SPOT peptide array binding signal intensity (averaged, normalized) (arbitrary units (background-subtracted, floor 0; scale differs between SH3 domains)); higher = stronger binding of the SH3 domain to the peptide
# CaNbp2 = molecular target: CaNbp2
# Summary of the method: (§1)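 Binding signal is given in arbitrary units that differ between domains and is the normalized, background-subtracted spot intensity averaged across replicates. Each GST-SH3 fusion from one of four yeast species was made in E. coli BL21(DE3), purified on glutathione Sepharose and incubated at 10 μg/ml overnight at 4°C on cellulose-bound synthetic 15-mer peptides in which cysteines were replaced by serines. Detection used anti-GST antibody, an HRP anti-mouse secondary and luminol, followed by imaging and Genespotter quantification.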
# CaRvs167 = molecular target: CaRvs167
# Summary of the method: as §1
# CaRvs167-3 = molecular target: CaRvs167-3
# Summary of the method: as §1
# CaSho1 = molecular target: CaSho1
# Summary of the method: as §1
# CaSla1-D1-D2 = molecular target: CaSla1-D1-D2
# Summary of the method: as §1
# CaSla1-D3 = molecular target: CaSla1-D3
# Summary of the method: as §1
# ScAbp1 = molecular target: ScAbp1
# Summary of the method: as §1
# ScBbc1 = molecular target: ScBbc1
# Summary of the method: as §1
# ScBem1-D1 = molecular target: ScBem1-D1
# Summary of the method: as §1
# ScBzz1-D1 = molecular target: ScBzz1-D1
# Summary of the method: as §1
# ScBzz1-D2 = molecular target: ScBzz1-D2
# Summary of the method: as §1
# ScCyk3 = molecular target: ScCyk3
# Summary of the method: as §1
# ScFus1 = molecular target: ScFus1
# Summary of the method: as §1
# ScHof1 = molecular target: ScHof1
# Summary of the method: as §1
# ScHse1 = molecular target: ScHse1
# Summary of the method: as §1
# ScLsb1 = molecular target: ScLsb1
# Summary of the method: as §1
# ScLsb2 = molecular target: ScLsb2
# Summary of the method: as §1
# ScLsb3 = molecular target: ScLsb3
# Summary of the method: as §1
# ScLsb4 = molecular target: ScLsb4
# Summary of the method: as §1
# ScMyo3 = molecular target: ScMyo3
# Summary of the method: as §1
# ScMyo5 = molecular target: ScMyo5
# Summary of the method: as §1
# ScNbp2 = molecular target: ScNbp2
# Summary of the method: as §1
# ScPex13 = molecular target: ScPex13
# Summary of the method: as §1
# ScRvs167 = molecular target: ScRvs167
# Summary of the method: as §1
# ScSho1 = molecular target: ScSho1
# Summary of the method: as §1
# ScSla1-D1-D2 = molecular target: ScSla1-D1-D2
# Summary of the method: as §1
# ScSla1-D3 = molecular target: ScSla1-D3
# Summary of the method: as §1
# SpAbp1-D1 = molecular target: SpAbp1-D1
# Summary of the method: as §1
# SpBbc1 = molecular target: SpBbc1
# Summary of the method: as §1
# SpBzz1-D1 = molecular target: SpBzz1-D1
# Summary of the method: as §1
# SpBzz1-D2 = molecular target: SpBzz1-D2
# Summary of the method: as §1
# SpCyk3 = molecular target: SpCyk3
# Summary of the method: as §1
# SpHof1 = molecular target: SpHof1
# Summary of the method: as §1
# SpHof1-2 = molecular target: SpHof1-2
# Summary of the method: as §1
# SpHof1-3 = molecular target: SpHof1-3
# Summary of the method: as §1
# SpHse1 = molecular target: SpHse1
# Summary of the method: as §1
# SpLsb1 = molecular target: SpLsb1
# Summary of the method: as §1
# SpLsb4 = molecular target: SpLsb4
# Summary of the method: as §1
# SpMyo1 = molecular target: SpMyo1
# Summary of the method: as §1
# SpNbp2 = molecular target: SpNbp2
# Summary of the method: as §1
# SpPex13 = molecular target: SpPex13
# Summary of the method: as §1
# SpRvs167 = molecular target: SpRvs167
# Summary of the method: as §1
# SpSla1-D1-D2 = molecular target: SpSla1-D1-D2
# Summary of the method: as §1
# SpSla1-D3 = molecular target: SpSla1-D3
# Summary of the method: as §1
# AgAbp1 = molecular target: AgAbp1
# Summary of the method: as §1
# AgBbc1 = molecular target: AgBbc1
# Summary of the method: as §1
# AgBem1-D1 = molecular target: AgBem1-D1
# Summary of the method: as §1
# AgBzz1-D1 = molecular target: AgBzz1-D1
# Summary of the method: as §1
# AgBzz1-D2 = molecular target: AgBzz1-D2
# Summary of the method: as §1
# AgCyk3 = molecular target: AgCyk3
# Summary of the method: as §1
# AgFus1 = molecular target: AgFus1
# Summary of the method: as §1
# AgHof1 = molecular target: AgHof1
# Summary of the method: as §1
# AgHse1 = molecular target: AgHse1
# Summary of the method: as §1
# AgLsb1 = molecular target: AgLsb1
# Summary of the method: as §1
# AgLsb4 = molecular target: AgLsb4
# Summary of the method: as §1
# AgMyo5 = molecular target: AgMyo5
# Summary of the method: as §1
# AgNbp2 = molecular target: AgNbp2
# Summary of the method: as §1
# AgRvs167 = molecular target: AgRvs167
# Summary of the method: as §1
# AgSho1 = molecular target: AgSho1
# Summary of the method: as §1
# AgSla1-D1-D2 = molecular target: AgSla1-D1-D2
# Summary of the method: as §1
# AgSla1-D3 = molecular target: AgSla1-D3
# Summary of the method: as §1
# CaAbp1-D1 = molecular target: CaAbp1-D1
# Summary of the method: as §1
# CaAbp1-D2 = molecular target: CaAbp1-D2
# Summary of the method: as §1
# CaBbc1 = molecular target: CaBbc1
# Summary of the method: as §1
# CaBem1-D1 = molecular target: CaBem1-D1
# Summary of the method: as §1
# CaBzz1-D1 = molecular target: CaBzz1-D1
# Summary of the method: as §1
# CaBzz1-D2 = molecular target: CaBzz1-D2
# Summary of the method: as §1
# CaCyk3 = molecular target: CaCyk3
# Summary of the method: as §1
# CaFus1 = molecular target: CaFus1
# Summary of the method: as §1
# CaHof1 = molecular target: CaHof1
# Summary of the method: as §1
# CaHse1 = molecular target: CaHse1
# Summary of the method: as §1
# CaLsb1 = molecular target: CaLsb1
# Summary of the method: as §1
# CaLsb4 = molecular target: CaLsb4
# Summary of the method: as §1
# CaMyo5 = molecular target: CaMyo5
# Summary of the method: as §1
binder,measurement,setting,value
AHFQPQRTAPKPPIS,SPOT peptide array binding signal intensity,CaNbp2,3970
same,SPOT peptide array binding signal intensity,CaRvs167,12.8
same,SPOT peptide array binding signal intensity,CaRvs167-3,≤ 0
same,SPOT peptide array binding signal intensity,CaSho1,11.8
same,SPOT peptide array binding signal intensity,CaSla1-D1-D2,54.5
same,SPOT peptide array binding signal intensity,CaSla1-D3,0.75
same,SPOT peptide array binding signal intensity,ScAbp1,11
same,SPOT peptide array binding signal intensity,ScBbc1,165
same,SPOT peptide array binding signal intensity,ScBem1-D1,6
same,SPOT peptide array binding signal intensity,ScBzz1-D1,17.5
same,SPOT peptide array binding signal intensity,ScBzz1-D2,12.8
same,SPOT peptide array binding signal intensity,ScCyk3,≤ 0
same,SPOT peptide array binding signal intensity,ScFus1,≤ 0
same,SPOT peptide array binding signal intensity,ScHof1,0.5
same,SPOT peptide array binding signal intensity,ScHse1,37
same,SPOT peptide array binding signal intensity,ScLsb1,0.25
same,SPOT peptide array binding signal intensity,ScLsb2,35
same,SPOT peptide array binding signal intensity,ScLsb3,152
same,SPOT peptide array binding signal intensity,ScLsb4,5
same,SPOT peptide array binding signal intensity,ScMyo3,1610
same,SPOT peptide array binding signal intensity,ScMyo5,1320
same,SPOT peptide array binding signal intensity,ScNbp2,6790
same,SPOT peptide array binding signal intensity,ScPex13,212
same,SPOT peptide array binding signal intensity,ScRvs167,59.8
same,SPOT peptide array binding signal intensity,ScSho1,≤ 0
same,SPOT peptide array binding signal intensity,ScSla1-D1-D2,265
same,SPOT peptide array binding signal intensity,ScSla1-D3,44
same,SPOT peptide array binding signal intensity,SpAbp1-D1,≤ 0
same,SPOT peptide array binding signal intensity,SpBbc1,22
same,SPOT peptide array binding signal intensity,SpBzz1-D1,258
same,SPOT peptide array binding signal intensity,SpBzz1-D2,18.1
same,SPOT peptide array binding signal intensity,SpCyk3,≤ 0
same,SPOT peptide array binding signal intensity,SpHof1,1.62
same,SPOT peptide array binding signal intensity,SpHof1-2,2
same,SPOT peptide array binding signal intensity,SpHof1-3,34
same,SPOT peptide array binding signal intensity,SpHse1,70.1
same,SPOT peptide array binding signal intensity,SpLsb1,36.8
same,SPOT peptide array binding signal intensity,SpLsb4,87.5
same,SPOT peptide array binding signal intensity,SpMyo1,2050
same,SPOT peptide array binding signal intensity,SpNbp2,264
same,SPOT peptide array binding signal intensity,SpPex13,≤ 0
same,SPOT peptide array binding signal intensity,SpRvs167,13.9
same,SPOT peptide array binding signal intensity,SpSla1-D1-D2,≤ 0
same,SPOT peptide array binding signal intensity,SpSla1-D3,≤ 0
DAPASKPSVPPRNYF,SPOT peptide array binding signal intensity,AgAbp1,2.5
same,SPOT peptide array binding signal intensity,AgBbc1,239
same,SPOT peptide array binding signal intensity,AgBem1-D1,2
same,SPOT peptide array binding signal intensity,AgBzz1-D1,26.5
same,SPOT peptide array binding signal intensity,AgBzz1-D2,≤ 0
same,SPOT peptide array binding signal intensity,AgCyk3,2.5
same,SPOT peptide array binding signal intensity,AgFus1,≤ 0
same,SPOT peptide array binding signal intensity,AgHof1,≤ 0
same,SPOT peptide array binding signal intensity,AgHse1,≤ 0
same,SPOT peptide array binding signal intensity,AgLsb1,1080
same,SPOT peptide array binding signal intensity,AgLsb4,69.5
same,SPOT peptide array binding signal intensity,AgMyo5,≤ 0
same,SPOT peptide array binding signal intensity,AgNbp2,45
same,SPOT peptide array binding signal intensity,AgRvs167,13.2
same,SPOT peptide array binding signal intensity,AgSho1,1
same,SPOT peptide array binding signal intensity,AgSla1-D1-D2,≤ 0
same,SPOT peptide array binding signal intensity,AgSla1-D3,≤ 0
same,SPOT peptide array binding signal intensity,CaAbp1-D1,17.5
same,SPOT peptide array binding signal intensity,CaAbp1-D2,3
same,SPOT peptide array binding signal intensity,CaBbc1,962
same,SPOT peptide array binding signal intensity,CaBem1-D1,≤ 0
same,SPOT peptide array binding signal intensity,CaBzz1-D1,190
same,SPOT peptide array binding signal intensity,CaBzz1-D2,5.75
same,SPOT peptide array binding signal intensity,CaCyk3,34.5
same,SPOT peptide array binding signal intensity,CaFus1,≤ 0
same,SPOT peptide array binding signal intensity,CaHof1,≤ 0
same,SPOT peptide array binding signal intensity,CaHse1,≤ 0
same,SPOT peptide array binding signal intensity,CaLsb1,35
same,SPOT peptide array binding signal intensity,CaLsb4,427
same,SPOT peptide array binding signal intensity,CaMyo5,≤ 0
same,SPOT peptide array binding signal intensity,CaNbp2,≤ 0
same,SPOT peptide array binding signal intensity,CaRvs167,199
same,SPOT peptide array binding signal intensity,CaRvs167-3,≤ 0
same,SPOT peptide array binding signal intensity,CaSho1,≤ 0
same,SPOT peptide array binding signal intensity,CaSla1-D1-D2,38
same,SPOT peptide array binding signal intensity,CaSla1-D3,≤ 0
same,SPOT peptide array binding signal intensity,ScAbp1,≤ 0
same,SPOT peptide array binding signal intensity,ScBbc1,5.5
same,SPOT peptide array binding signal intensity,ScBem1-D1,2
same,SPOT peptide array binding signal intensity,ScBzz1-D1,20
same,SPOT peptide array binding signal intensity,ScBzz1-D2,10
same,SPOT peptide array binding signal intensity,ScCyk3,≤ 0
same,SPOT peptide array binding signal intensity,ScFus1,≤ 0
same,SPOT peptide array binding signal intensity,ScHof1,≤ 0
same,SPOT peptide array binding signal intensity,ScHse1,≤ 0
same,SPOT peptide array binding signal intensity,ScLsb1,681
same,SPOT peptide array binding signal intensity,ScLsb2,2160
same,SPOT peptide array binding signal intensity,ScLsb3,1550
same,SPOT peptide array binding signal intensity,ScLsb4,293
same,SPOT peptide array binding signal intensity,ScMyo3,≤ 0
same,SPOT peptide array binding signal intensity,ScMyo5,≤ 0
same,SPOT peptide array binding signal intensity,ScNbp2,526
same,SPOT peptide array binding signal intensity,ScPex13,1310
same,SPOT peptide array binding signal intensity,ScRvs167,1530
same,SPOT peptide array binding signal intensity,ScSho1,≤ 0
same,SPOT peptide array binding signal intensity,ScSla1-D1-D2,329
same,SPOT peptide array binding signal intensity,ScSla1-D3,145
same,SPOT peptide array binding signal intensity,SpAbp1-D1,3
same,SPOT peptide array binding signal intensity,SpBbc1,182
same,SPOT peptide array binding signal intensity,SpBzz1-D1,95
